Measured values: PubChem BioAssay AID1159580 (chemical genetic matrix, 2015)
Several values for one entry are separate records, joined by “and”; a condition that tells them apart may be missing. Identical values can stand only once. In all, about 5,500 compounds went through this assay and about 2,000 (36%) were called active. Not shown: some 18% with an inconclusive outcome. Rule as the data show it: active = normalized growth mostly below about 0.91 (no sharp cut-off); inconclusive = no clear call, values can overlap the other calls; inactive = mostly above about 0.92. This is one part of the list.

Assay: chemical genetic growth profiling, strain panel (AID 1159580);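 also: tested at 20 µM; growth read once vehicle control cultures reached saturation at 30 °C; 1 = growth at the plate median or of vehicle wells; lower values mean less growth of the strain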
Details: growth OD
[1] = S. cerevisiae deletion strains, locus YBR021W, strain FUR4, active compounds read low
[2] = S. cerevisiae deletion strains, locus YBR229C, strain ROT2, active compounds read low
[3] = S. cerevisiae deletion strains, locus YCL029C, strain bik1, active compounds read low
[4] = S. cerevisiae deletion strains, locus YDL035C, strain GPR1, active compounds read low
[5] = S. cerevisiae deletion strains, locus YDL074C, strain BRE1, active compounds read low
[6] = S. cerevisiae deletion strains, locus YDL101C, strain DUN1, active compounds read low
[7] = S. cerevisiae deletion strains, locus YDL185W, strain tfp1, active compounds read low
[8] = S. cerevisiae deletion strains, locus YDL192W, strain arf1, active compounds read low
[9] = S. cerevisiae deletion strains, locus YDR101C, strain arx1, active compounds read low
[10] = S. cerevisiae deletion strains, locus YDR150W, strain NUM1, active compounds read low
[11] = S. cerevisiae deletion strains, locus YDR162C, strain NBP2, active compounds read low
[12] = S. cerevisiae deletion strains, locus YDR318W, strain mcm21, active compounds read low
[13] = S. cerevisiae deletion strains, locus YDR388W, active compounds read low
[14] = S. cerevisiae deletion strains, locus YDR502C, strain sam2, active compounds read low
[15] = S. cerevisiae deletion strains, locus YEL061C, strain CIN8, active compounds read low
[16] = S. cerevisiae deletion strains, locus YER110C, active compounds read low
[17] = S. cerevisiae deletion strains, locus YER155C, strain BEM2, active compounds read low
[18] = S. cerevisiae deletion strains, locus YER167W, strain BCK2, active compounds read low
[19] = S. cerevisiae deletion strains, locus YGL078C, strain dbp3, active compounds read low
[20] = S. cerevisiae deletion strains, locus YGL086W, strain mad1, active compounds read low
[21] = S. cerevisiae deletion strains, locus YGL248W, strain PDE1, active compounds read low
[22] = S. cerevisiae deletion strains, locus YGR135W, strain pre9, active compounds read low
[23] = S. cerevisiae deletion strains, locus YGR229C, strain SMI1, active compounds read low
[24] = S. cerevisiae deletion strains, locus YGR252W, strain gcn5, active compounds read low
[25] = S. cerevisiae deletion strains, locus YHR030C, strain SLT2, active compounds read low
[26] = S. cerevisiae deletion strains, locus YHR079C, strain IRE1 (second series), active compounds read low
[27] = S. cerevisiae deletion strains, locus YHR094C, strain hxt1, active compounds read low
[28] = S. cerevisiae deletion strains, locus YHR129C, strain ARP1, active compounds read low
[29] = S. cerevisiae deletion strains, locus YHR200W, strain rpn10, active compounds read low
[30] = S. cerevisiae deletion strains, locus YIL066C, strain RNR3, active compounds read low
[31] = S. cerevisiae deletion strains, locus YIL073C, strain SPO22, active compounds read low
[32] = S. cerevisiae deletion strains, locus YIL125W, strain kgd1, active compounds read low
[33] = S. cerevisiae deletion strains, locus YIR030C, strain dcg1, active compounds read low
[34] = S. cerevisiae deletion strains, locus YJL095W, strain BCK1, active compounds read low
[35] = S. cerevisiae deletion strains, locus YJL134W, strain LCB3, active compounds read low
[36] = S. cerevisiae deletion strains, locus YJL168C, strain set2, active compounds read low
[37] = S. cerevisiae deletion strains, locus YJL187C, strain SWE1 (second series), active compounds read low
[38] = S. cerevisiae deletion strains, locus YJR043C, strain POL32, active compounds read low
[39] = S. cerevisiae deletion strains, locus YKL009W, strain mrt4, active compounds read low
[40] = S. cerevisiae deletion strains, locus YKL068W, active compounds read low
[41] = S. cerevisiae deletion strains, locus YKL085W, strain MDH1 (second series), active compounds read low
[42] = S. cerevisiae deletion strains, locus YKL085W, strain MDH1, active compounds read low
[43] = S. cerevisiae deletion strains, locus YKR001C, strain vps1, active compounds read low
[44] = S. cerevisiae deletion strains, locus YLR039C, strain RIC1, active compounds read low
[45] = S. cerevisiae deletion strains, locus YLR058C, strain SHM2, active compounds read low
[46] = S. cerevisiae deletion strains, locus YLR102C, strain apc9, active compounds read low
[47] = S. cerevisiae deletion strains, locus YLR262C, strain YPT6, active compounds read low
[48] = S. cerevisiae deletion strains, locus YLR268W, strain sec22, active compounds read low
[49] = S. cerevisiae deletion strains, locus YLR330W, strain CHS5, active compounds read low
[50] = S. cerevisiae deletion strains, locus YLR342W, strain FKS1 (second series), active compounds read low
[51] = S. cerevisiae deletion strains, locus YLR371W, strain rom2, active compounds read low
[52] = S. cerevisiae deletion strains, locus YLR418C, strain cdc73, active compounds read low
[53] = S. cerevisiae deletion strains, locus YML016C, strain PPZ1, active compounds read low
[54] = S. cerevisiae deletion strains, locus YML032C, strain rad52, active compounds read low
[55] = S. cerevisiae deletion strains, locus YML124C, strain tub3, active compounds read low
[56] = S. cerevisiae deletion strains, locus YMR078C, strain ctf18, active compounds read low
[57] = S. cerevisiae deletion strains, locus YMR223W, strain ubp8, active compounds read low
[58] = S. cerevisiae deletion strains, locus YMR307W, strain GAS1, active compounds read low
[59] = S. cerevisiae deletion strains, locus YNL067W, strain RPL9B, active compounds read low
[60] = S. cerevisiae deletion strains, locus YNL128W, strain TEP1, active compounds read low
[61] = S. cerevisiae deletion strains, locus YNL153C, strain GIM3, active compounds read low
[62] = S. cerevisiae deletion strains, locus YNL233W, strain BNI4, active compounds read low
[63] = S. cerevisiae deletion strains, locus YNL250W, strain rad50, active compounds read low
[64] = S. cerevisiae deletion strains, locus YNL271C, strain bni1, active compounds read low
[65] = S. cerevisiae deletion strains, locus YNL298W, strain CLA4, active compounds read low
[66] = S. cerevisiae deletion strains, locus YNL307C, strain MCK1, active compounds read low
[67] = S. cerevisiae deletion strains, locus YNL322C, strain KRE1, active compounds read low
[68] = S. cerevisiae deletion strains, locus YNR052C, strain pop2, active compounds read low
[69] = S. cerevisiae deletion strains, locus YOL012C, strain htz1
[70] = S. cerevisiae deletion strains, locus YOL147C, strain pex11, active compounds read low
[71] = S. cerevisiae deletion strains, locus YOR061W, strain CKA2, active compounds read low
[72] = S. cerevisiae deletion strains, locus YOR069W, strain VPS5, active compounds read low
[73] = S. cerevisiae deletion strains, locus YOR136W, strain idh2, active compounds read low
[74] = S. cerevisiae deletion strains, locus YOR144C, strain elg1, active compounds read low
[75] = S. cerevisiae deletion strains, locus YOR184W, strain ser1, active compounds read low
[76] = S. cerevisiae deletion strains, locus YOR316C, strain cot1, active compounds read low
[77] = S. cerevisiae deletion strains, locus YPR119W, strain clb2, active compounds read low
[78] = S. cerevisiae deletion strains, locus YPR141C, strain kar3, active compounds read low
[79] = S. cerevisiae deletion strains, locus YPR163C, strain tif3, active compounds read low
[80] = S. cerevisiae deletion strains, locus YPR167C, strain met16, active compounds read low
[81] = S. cerevisiae deletion strains, strain wtn01, active compounds read low
[82] = S. cerevisiae strains, strain wild type, active compounds read low
[83] = S. cerevisiae deletion strains, locus YPL241C, strain CIN2, active compounds read low

Measured: normalized growth

COc1cc2c(cc1/C=C/C(=O)c1cc(OC)c(OC)cc1OC)OCO2
inactive: [1] 1.14 | [2] 0.968 | [3] 1.02 | [4] 1 | [5] 1.05 | [6] 0.994 | S. cerevisiae deletion strains, locus YDL134C, strain PPH21, active compounds read low 1.01 | [7] 1 | [8] 1.01 | [9] 0.998 | [10] 1.02 | [11] 0.974 | [12] 1.01 | [13] 1.02 | [14] 1.02 | [15] 1 | [16] 1.02 | [17] 1.02 | [18] 1.03 | [19] 0.997 | [20] 1.01 | [21] 0.996 | [22] 1.01 | [23] 1.01 | [24] 1.08 | [25] 1.02 | [26] 1 | [27] 1.01 | [28] 1.02 | [29] 1.02 | [30] 1.01 | [31] 1.06 | [32] 1.03 | [33] 1.01 | [34] 1 | [35] 1.01 | [36] 1.01 | [37] 1 | [38] 1.02 | [39] 1.02 | [40] 1 | [41] 1 | [42] 1 | S. cerevisiae deletion strains, locus YKL190W, strain CNB1, active compounds read low 0.994 | [43] 1.02 | [44] 0.994 | [45] 0.998 | [46] 1.02 | [47] 1.01 | [48] 1.02 | [49] 1.02 | [50] 1.06 | [51] 1.02 | [52] 1.04 | [53] 1.01 | [54] 1.02 | [55] 0.995 | [56] 1.03 | [57] 1.01 | S. cerevisiae deletion strains, locus YMR263W, strain SAP30, active compounds read low 1 | [58] 1.21 | [59] 0.998 | [60] 0.996 | [61] 0.983 | [62] 1.02 | [63] 1.01 | [64] 1.01 | [65] 1.02 | [66] 1.03 | [67] 1.01 | [68] 1.01 | S. cerevisiae deletion strains, locus YOL006C, strain TOP1, active compounds read low 1.27 | [69] 1.18 | [70] 1.01 | [71] 0.975 | [72] 1.01 | [73] 1.02 | [74] 1 | [75] 0.993 | [76] 1.04 | S. cerevisiae deletion strains, locus YPL055C, strain LGE1, active compounds read low 1.05 | [77] 1.01 | [78] 1.01 | [79] 1.01 | [80] 1.01 | [81] 1.01 | [82] 1.01

COc1cc2c(cc1-c1cc3cc4ccoc4cc3oc1=O)OCO2
inactive: [2] 0.995 | [3] 0.965 | [4] 1.01 | [5] 1 | [6] 0.98 | [7] 0.97 | [8] 1.01 | [9] 0.981 | [10] 0.991 | [11] 0.977 | [12] 0.973 | [13] 0.965 | [14] 0.95 | [15] 1.01 | [16] 0.97 | [18] 1.02 | [19] 0.997 | [20] 1.01 | [21] 0.977 | S. cerevisiae deletion strains, locus YGR078C, strain PAC10, active compounds read low 0.993 | [22] 0.993 | [24] 1.16 | [25] 0.984 and 1 | [26] 0.979 | S. cerevisiae deletion strains, locus YHR079C, strain IRE1, active compounds read low 1.01 | [28] 1.01 | [29] 0.972 | [30] 0.973 | [31] 0.902 | [32] 0.984 | [33] 0.989 | [34] 0.979 and 1 | [35] 0.973 | [36] 1.01 | [37] 0.98 | [38] 1.01 | S. cerevisiae deletion strains, locus YJR066W, strain TOR1, active compounds read low 0.942 | [40] 1.02 | [41] 1.05 | [42] 1.05 | [43] 1.01 | [44] 0.954 | [45] 0.973 | [46] 0.997 | S. cerevisiae deletion strains, locus YLR113W, strain HOG1, active compounds read low 0.996 | [47] 1.19 | [48] 0.95 | [49] 0.983 | [50] 0.993 | [52] 0.915 | [53] 0.982 | [54] 0.983 | [55] 0.975 | [56] 0.984 | [57] 0.999 | [59] 0.968 | [60] 1.01 | S. cerevisiae deletion strains, locus YNL183C, strain NPR1, active compounds read low 0.925 | [62] 1 | [63] 0.975 | [64] 0.991 | [65] 1 | [66] 0.944 | [68] 1.03 | [69] 1.22 | [70] 0.992 | [71] 0.971 | [72] 0.977 | [73] 0.987 | [74] 0.981 | [75] 0.907 | S. cerevisiae deletion strains, locus YOR231W, strain MKK1, active compounds read low 1.07 | [83] 0.984 | S. cerevisiae deletion strains, locus YPL256C, strain CLN2, active compounds read low 1.01 | [77] 0.966 | [78] 1.02 | [79] 0.969 | [80] 0.995 | [81] 0.972 | [82] 1.01
active: [1] 1.31 [resistant] | [17] 1.11 [resistant] | [27] 1.16 [resistant] | [39] 1.19 [resistant] | [51] 1.18 [resistant] | [58] 1.57 [resistant] | [67] 1.16 [resistant] | [76] 1.17 [resistant]

CCCCN1CCC(COC(=O)c2cc(Cl)c(N)c3c2OCCO3)CC1
inactive: S. cerevisiae deletion strains, locus YAL013W, strain DEP1, active compounds read low 0.976 | S. cerevisiae deletion strains, locus YAL040C, strain CLN3, active compounds read low 0.973 | S. cerevisiae deletion strains, locus YCL061C, strain MRC1 (second series), active compounds read low 0.987 | [10] 0.997 | S. cerevisiae deletion strains, locus YDR363W, strain ESC2, active compounds read low 0.968 | S. cerevisiae deletion strains, locus YER002W, strain NOP16, active compounds read low 0.987 | [23] 0.966 | [58] 0.989 | [60] 0.991 | [61] 0.996 | S. cerevisiae deletion strains, locus YNL175C, strain NOP13, active compounds read low 1 | S. cerevisiae deletion strains, locus YNL197C, strain WHI3, active compounds read low 0.991 | S. cerevisiae deletion strains, locus YNL224C, strain SQS1, active compounds read low 1.01 | [67] 0.982 | S. cerevisiae deletion strains, locus YOR083W, strain WHI5 (second series), active compounds read low 0.989 | [83] 0.993
